# Results filed as inconclusive are left out. Where a call stands in place of a potency, no number is given. Active and inactive are the calls of the source. Calls come from the whole dose curve; as a rule, active = well fitted inhibition curve with a large enough effect; inconclusive = small, poorly fitted or top-dose-only effect; inactive = flat fitted curve, though single readings scatter. Where a SMILES comes first, the peptide text is derived from it. Bridges are numbered along the chain shown (N, C = ends). [ ]: non-standard residue; d: D form. The star is where a group is joined. X2 = CC[C@H](C)CCCCC(=O)*; Dab = NCC[C@H](N)C(=O)O
# Test: P-glycoprotein substrates identified in KB-8-5-11 adenocarcinoma cell line, qHTS therapeutic library screen (AID 1346987); note: nearly all actives have a fitted effect of over 65% in size
# Details: KB-8-5-11 (P-gp overexpressing) viability, CellTiter-Glo, 72 h; series mostly up to 44.5 µM
# How it was run: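 Compounds are pinned in dose-response onto KB-8-5-11 cells (500 cells/well, colchicine-free medium) and left 72 h at 37 degree C. CellTiter-Glo luminescence then yields AC50 values.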
# Potency is the fitted concentration of half-maximal effect.
row,Compound,Potency
1,Cc1cc(-c2ccc(N=Nc3ccc4c(S(=O)(=O)O)cc(S(=O)(=O)O)c(N)c4c3O)c(C)c2)ccc1N=Nc1ccc2c(S(=O)(=O)O)cc(S(=O)(=O)O)c(N)c2c1O,6.51 µM (active)
2,C[C@@H]1O[C@@H]1P(=O)(O)O,inactive
3,Cc1cccc(Nc2ncccc2C(=O)O)c1C,inactive
4,CC(C)[C@@H]1CC[C@@H](C)C[C@H]1O,inactive
5,CN(CCO)CC(O)Cn1cnc2c1c(=O)n(C)c(=O)n2C (centres undefined) (tested in a mixture with another compound),inactive
6,CC1(C)C(\C=C/C=C\C=C/C=C2/N(CCCCS(=O)(=O)O)c3ccc4ccccc4c3C2(C)C)=[N+](CCCCS(=O)(=O)[O-])c2ccc3ccccc3c21,inactive
7,FCOC(C(F)(F)F)C(F)(F)F,inactive
8,CC(C)(COP(=O)(O)OP(=O)(O)OC[C@H]1O[C@@H](n2cnc3c(N)ncnc32)[C@H](O)[C@@H]1OP(=O)(O)O)C(O)C(=O)NCCC(=O)NCCS (some centres undefined),inactive
9,CO[C@H]1C=CO[C@@]2(C)Oc3c(C)c(O)c4c(O)c(cc(O)c4c3C2=O)NC(=O)/C(C)=C\C=C/[C@H](C)[C@H](O)[C@@H](C)[C@@H](O)[C@@H](C)[C@H](OC(C)=O)[C@@H]1C,inactive
10,c1ccc2c(c1)OCC(CN1CCCCC1)O2 (centres undefined),inactive
11,COC(=O)CCC[N+](C)(C)C,inactive
12,CCC(C(=O)NC(N)=O)c1ccccc1 (centres undefined),inactive
13,C[C@@H]1C[C@H]2[C@@H]3CCC4=CC(=O)C=C[C@]4(C)[C@@]3(F)[C@@H](O)C[C@]2(C)[C@@]1(O)C(=O)COC(=O)c1cccc(S(=O)(=O)O)c1,inactive
14,CC(C)(Oc1ccc(C2CCCc3ccccc32)cc1)C(=O)O (centres undefined),inactive
15,CC(=O)Nc1ccc(OC(=O)c2ccccc2O)cc1,inactive
16,CC(C)(C)CC(C)(C)c1cc(Cc2cc(C(C)(C)CC(C)(C)C)cc(-n3nc4ccccc4n3)c2O)c(O)c(-n2nc3ccccc3n2)c1,inactive
17,CCN(CC)C(=O)c1cccnc1,inactive
18,CC(=NCc1ccccc1)c1ccccc1O,inactive
19,CC[C@@H](C)[C@H](N)C(=O)O,inactive
20,CCCC(=O)O,inactive

row,Compound,Potency
1,CC(=O)O[C@@H]1CC2CCC1(C)C2(C)C (some centres undefined),inactive
2,NC(=O)OC[C@@H]1[C@H](NC(=O)/C(=N\OCC(=O)O)c2csc(N)n2)C(=O)N1S(=O)(=O)O,inactive
3,CCCCCCCCCCCCCCCCCCCCCC(=O)Nc1ccn([C@@H]2O[C@H](CO)[C@@H](O)[C@@H]2O)c(=O)n1,inactive
4,C[C@@H]1C[C@H]2[C@@H]3C[C@H](F)C4=CC(=O)C=C[C@]4(C)[C@@]3(Cl)[C@@H](O)C[C@]2(C)[C@H]1C(=O)COC(=O)C(C)(C)C,inactive
5,O=C1C2CC3CC1CC(O)(C3)C2,inactive
6,CC(=O)N[C@@H]([C@@H](O)[C@H](O)[C@H](O)CO)[C@@H](O)CC(=O)C(=O)O,inactive
7,O=P(O)(O)OC[C@H](O)CO,inactive
8,CC(C)CN(C[C@@H](OP(=O)(O)O)[C@H](Cc1ccccc1)NC(=O)O[C@H]1CCOC1)S(=O)(=O)c1ccc(N)cc1,inactive
9,NC(=O)c1ccc[n+]([C@@H]2O[C@H](COP(=O)([O-])OP(=O)(O)OC[C@H]3O[C@@H](n4cnc5c(N)ncnc54)[C@H](O)[C@@H]3O)[C@@H](O)[C@H]2O)c1,inactive
10,[O]=[Bi][O]C(=O)[O][Bi]=[O],inactive
11,O=C(CCCN1CCN2CCCC2C1)c1ccc(F)cc1 (centres undefined),inactive
12,C/C(=C\C(=O)OCCCCCCCCC(=O)O)C[C@@H]1OC[C@H](C[C@@H]2O[C@H]2[C@@H](C)[C@H](C)O)[C@@H](O)[C@H]1O,inactive
13,CC1=C[C@H](O)CC(C)(C)[C@H]1/C=C/C(C)=C/C=C/C(C)=C/C=C/C=C(C)/C=C/C=C(C)/C=C/C1=C(C)C[C@@H](O)CC1(C)C,inactive
14,O=S(=O)(O)CCCS(=O)(=O)O,inactive
15,CC1CC(OC(=O)C(O)c2ccccc2)CC(C)(C)C1 (centres undefined),inactive
16,CC[C@H](C)CCCCC(=O)N[C@@H](CCN)C(=O)N[C@H](C(=O)N[C@@H](CCN)C(=O)N[C@H]1CCNC(=O)[C@@H]([C@H](C)O)NC(=O)[C@H](CCN)NC(=O)[C@H](CCN)NC(=O)[C@H](CC(C)C)NC(=O)[C@@H](CC(C)C)NC(=O)[C@H](CCN)NC1=O)[C@@H](C)O (X2-[Dab]T[Dab][Dab][Dab][dL]L[Dab][Dab][dT]; lactam 4-C),inactive
17,NC(Cc1ccccc1)C(=O)O (centres undefined),inactive
18,CO/N=C(\C(=O)N[C@@H]1C(=O)N2C(C(=O)O)=C(C[N+]3(C)CCCC3)CS[C@H]12)c1csc(N)n1,inactive
19,NC(N)=O,inactive

# From PubChem BioAssay (NCATS)
